In the library only some 5.7% were active in any assay of this set; here they are far more common.
D3 antag = qHTS of D3 Dopamine Receptor Antagonist: qHTS; D(3) dopamine receptor (Homo sapiens), P35462; 360,000 compounds, 2.5% hits; max response, negative = inhibition, %; D3R cells, DiscoveRx beta-arrestin luminescence, antagonist mode; hits give low values; AID 652054, 2013; in the data active = max response below about -50%; inconclusive = no clear call, values can overlap the other calls; note: % is set by controls: 0 for no effect and ±100 for the full control effect
Target sequence (P35462 whole entry, looked up): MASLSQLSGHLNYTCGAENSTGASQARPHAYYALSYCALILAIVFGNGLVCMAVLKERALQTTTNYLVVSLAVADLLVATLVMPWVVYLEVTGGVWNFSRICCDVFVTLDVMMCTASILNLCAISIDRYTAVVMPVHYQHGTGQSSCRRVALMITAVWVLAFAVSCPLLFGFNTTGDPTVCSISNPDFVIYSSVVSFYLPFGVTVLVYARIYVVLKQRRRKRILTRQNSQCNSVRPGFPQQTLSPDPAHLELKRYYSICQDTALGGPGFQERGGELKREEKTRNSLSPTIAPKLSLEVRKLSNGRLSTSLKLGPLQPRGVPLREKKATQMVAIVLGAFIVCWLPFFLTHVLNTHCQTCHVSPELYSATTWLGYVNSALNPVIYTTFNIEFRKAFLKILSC
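Cells expressing the human receptor were seeded at 1500 cells/well, incubated overnight at 37 degrees C in 5% CO2, then exposed to library compounds with dopamine controls for 90 minutes at 37 degrees C before luminescent detection.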
GLP1R ag = qHTS of GLP-1 Receptor Agonists; Potency, µM (highest dose often 45.6 µM), without a hit: at the top dose activation, hits mostly activators; AID 624172, 2012; Glucagon-like peptide 1 receptor (Homo sapiens), P43220; 380,000 compounds, 0.007% hits; HEK293 GLP-1R CRE-luciferase, luminescence, 4-6 h; cells express a hypersensitive GLP-1R form; note: potency is the fitted concentration of half-maximal effect; % of control where 0% means no effect
GLP1R cytotox = qHTS of GLP-1 Receptor Inverse Agonists: Cytotox Screen. HEK293 cAMP-luciferase reporter cells, luminescence, 24 h. Potency, µM (doses to about 38.3 µM), without a hit: at the top dose activity change, negative = inhibition, usual class: inhibitors. 410,000 compounds, 0.13% hits;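 note: loss of luciferase light is scored as toxicity; potency is the fitted concentration of half-maximal effect; % is set by controls: 0 for no effect and ±100 for the full control effect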
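Seeding density was 200 cells/uL; after overnight-length (12 h) culture, 23 nL compounds went on for 24 h at 37 °C. Readout used a luciferase detection reagent, luminescence taken after 12 min at room temperature.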
GLP-1R inv ag = qHTS of GLP-1 Receptor Inverse Agonists (Inhibition Mode) | 410,000 compounds, 1.6% hits | Glucagon-like peptide 1 receptor (Homo sapiens), P43220 | HEK293 GLP-1R CRE-luciferase, luminescence, 24 h; GLP-1R form is constitutively active | Potency, µM (titrated, usually from 38.3 µM), for the others: at the highest dose activity change, negative = inhibition, actives largely listed as inhibitors; note: potency is the fitted concentration of half-maximal effect; % is set by controls: 0 for no effect and ±100 for the full control effect; nearly all actives have a fitted effect of over 55% in size
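Using stably transfected HEK293 (constitutively active GLP-1R, cAMP-luciferase reporter), compounds were incubated 24 hr and luciferase measured by luminescence.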
ClpP mod = qHTS Assay for Activators of ClpP. purified B. subtilis ClpP, FRET peptide cleavage, 20 min. 340,000 compounds, 1.9% hits. Potency, µM (highest dose often 57.5 µM), for inactives: at the top dose activity change, negative = active; active = well fitted falling curve with a large enough effect; inconclusive = small, poorly fitted or top-dose-only effect; inactive = no such curve, though single readings can be large or run the other way; note: potency is the fitted concentration of half-maximal effect; the source files actives as falling curves though it sought activators and does not explain the sign; nearly all actives have a fitted effect of over 65% in size
Target sequence (P80244 whole entry, looked up): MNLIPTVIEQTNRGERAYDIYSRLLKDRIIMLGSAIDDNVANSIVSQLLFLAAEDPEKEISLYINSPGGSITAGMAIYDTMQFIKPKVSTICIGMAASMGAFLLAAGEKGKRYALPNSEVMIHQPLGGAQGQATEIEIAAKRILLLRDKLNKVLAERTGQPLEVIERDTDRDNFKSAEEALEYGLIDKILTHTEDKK
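ClpP 10 microg/mL final, pH 8 Tris/KCl buffer with BSA, glycerol, Tween-20; compound pinned in; FRET-FV substrate; RT 20 min; Ex320/Em430; ΔFRET vs ADEP 5.8 microM, DMSO, no enzyme.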
D3 ag = qHTS of D3 Dopamine Receptor Agonist: qHTS | 410,000 compounds, 0.58% hits | max activation, % | D3R DiscoveRx beta-arrestin cells, luminescence, 90 min | AID 652048, 2013; in the data active = max activation above about 30%; note: 0% is about no effect
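Agonist mode: compounds and dopamine controls were applied to plated cells for 90 min at 37 degrees C after an overnight attachment at 1500 cells/well. Luminescent read-out followed 30 - 60 minutes at room temperature with DiscoveRx detection reagent.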
Numbers without * were called inactive; ? = inconclusive; . = no result shown. Unless noted, calls come from the whole dose curve; as a rule, active = well fitted curve in the direction sought with a large enough effect; inconclusive = small, poorly fitted or top-dose-only effect, or another doubt; inactive = no such curve, though single readings can be large; an effect the other way counts as inactive or inconclusive.

SMILES	D3 antag	GLP1R ag	GLP1R cytotox	GLP-1R inv ag	ClpP mod	D3 ag
CCCC1=NN2C(=N)/C(=C\c3cc(C)n(-c4cc(C)cc(C)c4)c3C)C(=O)N=C2S1	-57*	-24%	1%	5%	-4%	-9
Cc1nc([N+](=O)[O-])c(Br)n1CC(=O)c1cccc([N+](=O)[O-])c1	-51*	7%	?	?	.	6
CCN(c1ccccc1)C(CNS(=O)(=O)c1ccccc1)c1ccccc1 (stereo not given)	.	.	-6%	10µM*	-11%	-9
Cc1ccc(S(=O)(=O)c2c(N)n(/N=C/c3ccco3)c3nc4ccccc4nc23)cc1C	-16	-4%	15%	46%	14µM*	5
Cc1ccc(N(Cc2cccs2)C(=O)c2ccccc2Cl)cc1	.	.	4%	?	-1%	4
CCC(=O)NC(c1cccs1)c1cc([N+](=O)[O-])c2cccnc2c1O (stereo not given)	-69*	-19%	?	-21%	-1%	-23
CN(C)CCN1CCN(C2CN(Cc3cn(Cc4ccccc4C(F)(F)F)nn3)S(=O)(=O)C2)CC1 (stereo not given)	10	-3%	5%	23%	-2%	5
Cc1cc(C)c(NC(=O)C(C)n2nc(C)c3sc4ccccc4c3c2=O)c(C)c1 (stereo not given)	.	.	2%	-11%	-5%	7
COC(=O)c1ccc(-c2ccco2)n1Cc1ccccc1Cl	30	-1%	-2%	-23%	28µM*	1
CCc1sc(C(=O)N2CCCN(C)CC2)cc1Br	-21	4%	-16%	?	-1%	-22
Cc1c(CC(=O)N2CCC(C(N)=O)CC2)c(=O)oc2cc3c(cc12)CCC1(CCCCC1)O3	74	12%	-6%	-18%	5%	45*
CCOC(=O)CSc1nc2cc(OCC)ccc2cc1C#N	34	18%	34%	0%	16µM*	4
CC(C)(C)c1cc(C(=O)NNc2cccc(Cl)c2)n(Cc2ccccc2)n1	-16	-1%	6%	1.3µM*	0%	10
CCN(c1ccccc1)S(=O)(=O)c1ccc(OC)c(NC(=O)Cc2ccc(F)cc2)c1	3	13%	-4%	?	-2%	-6
Oc1ccccc1-c1nc(-c2cccs2)c(-c2cccs2)[nH]1	.	.	-6%	?	14µM*	-4
COc1ccc(C(=O)Cc2nnc(C)s2)cc1	-22	-4%	-18%	8%	20µM*	-2
CC(C)c1ccc(S(=O)(=O)c2nnn3c2nc(NCC2CCCO2)c2ccccc23)cc1 (stereo not given)	2	-3%	0%	2%	4%	1
C=CCn1c(SCC(=O)NCCO)nc2sc(C)c(C)c2c1=O	1	17%	0%	80%	.	6
CCOC(=O)C1=CCN(S(=O)(=O)c2ccccc2F)C1c1ccc(F)cc1 (stereo not given)	0	-5%	-4%	-4%	2%	-2
COCCNc1nc(C)cc(-c2cc(C(=O)NCc3ccccc3)on2)n1	-17	17%	1%	4%	-9%	1
COc1ccc(OCC(CO)N2CCN(c3ccccc3)CC2)cc1 (stereo not given)	?	14%	?	?	.	37*
Cc1nc(N2CCCCC2)c2c(C)c(C(=O)Nc3ccc4c(c3)OCCO4)sc2n1	1	-1%	-23%	5.6µM*	-2%	0
NC(=O)C1CCN(C2=C(Cl)C(=O)c3ccccc3C2=O)CC1	-75*	-14%	-13%	?	2%	-11
Cc1ccc(NS(=O)(=O)c2ccc3[nH]c4c(c3c2)CCCCC4)cc1	.	.	?	11µM*	-18%	-5
CC(C)OCCCN1C(=O)c2[nH]nc(-c3ccccc3O)c2C1c1cccc(OCc2ccccc2)c1 (stereo not given)	.	.	-12%	?	0%	30*
SMILES	D3 antag	GLP1R ag	GLP1R cytotox	GLP-1R inv ag	ClpP mod	D3 ag
CC(C)(CC1(C)NC(=O)NC1=O)OCc1ccccc1 (stereo not given)	4	-1%	-17%	2%	-1%	7
CC(C)(C)OC(=O)NCCc1onc(-c2ccccc2F)c1C(=O)O	0	4%	1%	16%	-3%	-7
O=C(C[C@H]1CC[C@@H]2[C@H](COC[C@H](O)CN2Cc2cccc(F)c2)O1)NCc1cccc(F)c1	-4	.	1%	2%	0%	-8
Cc1c(C(=O)N(Cc2ccccc2Cl)C2CCS(=O)(=O)C2)oc2ccccc12 (stereo not given)	3	14%	-31%	10µM*	0%	6
Fc1cccc(NC(=S)N2CCN(c3ccccn3)CC2)c1	-9	-10%	18%	-7%	2%	-5
Cc1ccc(-c2noc(-c3cc4ccccc4oc3=O)n2)cc1	2	3%	6%	23%	-7%	7
Cc1cc(Nc2cccc(Cl)c2)nc2ccc(NC(=O)c3cccc(N(C)C)c3)cc12	.	-3%	-19%	5.6µM*	4%	-12
COc1cc(C(C)=O)ccc1OCCCN1CCC(Cc2ccccc2)CC1	-90*	7%	-14%	4%	.	-21
COc1ccc(-c2cc(OC(=O)c3ccc(F)cc3)c3c(C)oc(C)c3c(=O)c2)cc1OC	.	.	2%	11%	0%	-3
CNC(C)CCC=C(C)C (stereo not given)	.	.	.	.	.	-20
CC(C)C[C@H](NC(=O)[C@H](CCc1ccccc1)NC(=O)CN1CCOCC1)C(=O)N[C@@H](Cc1ccccc1)C(=O)N[C@@H](CC(C)C)C(=O)[C@@]1(C)CO1	.	-6%	.	.	.	7
Nc1nonc1-c1nc2ccccc2n1CC(=O)N/N=C\c1ccc(-c2ccc(Cl)cc2)o1	?	1%	8%	10µM*	-19%	-21
Cc1nn(-c2ccccn2)c2c1C(c1ccsc1)C1=C(CCCC1=O)N2 (stereo not given)	-7	19%	8%	9%	25µM*	-1
CCCCCn1c(CCNC(=O)c2cccc(C)c2)nc2ccccc21	.	-1%	-3%	?	-2%	-9
COc1ccccc1NC(=O)C1CCN(S(=O)(=O)c2ccc3[nH]c4c(c3c2)CCCCC4)CC1	.	.	1%	?	?	-1

From PubChem
